Screens as filed in PubChem.
The list is not random: actives were taken first. Their share in the collection is about 15%.
Pf growth 48h – P. falciparum growth inhibition at 48 hours (one generation). P. falciparum luciferase growth in erythrocytes, 48 h. Potency, µM (doses to about 28.7 µM), for the others: at the highest dose activity change, negative = inhibition, usual class: inhibitors. 310,000 tested, 5.9% active; also: potency is read from the fitted curve at half-maximal effect; % is scaled to controls: 0 for no effect and ±100 for the full control effect
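Luminescence readout; reporter = integrated firefly luciferase in P. falciparum. RBC culture at 2% hematocrit, 0.1% parasitemia final, 37 C/5% CO2; decreased signal taken as growth inhibition.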
HCV inh – HCV inhibition. Huh7.5.1 HCVcc-Cre infection, luciferase reporter, 44 h. Potency, µM (titrated, usually from 41.8 µM), for inactives: at the highest dose activity change, negative = inhibition, hits mostly inhibitors. 340,000 tested, 3.4% active. AID 651820; also: potency is read from the fitted curve at half-maximal effect; % is scaled to controls: 0 for no effect and ±100 for the full control effect
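Whole-lifecycle infectious HCVcc-Cre system; cells 1,000/well, compound then virus (~0.5 moi) added 4 h after plating, 44 h culture. Luciferase read 15 sec following 15 min substrate incubation, room temp.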
SARS PLpro yeast – blocks SARS-CoV papain-like protease in a yeast assay; Potency, µM (titrated, usually from 32.9 µM), for the others: top-dose activity, positive = growth rescue, actives largely listed as activators; S. cerevisiae expressing SARS-CoV PLpro, growth rescue; AID 485353; 330,000 tested, 0.19% active; calls by dose curve; also: potency is read from the fitted curve at half-maximal effect; 0% is about no effect; nearly all actives have a fitted effect of over 55% in size
Sm TGR block – blocks Schistosoma mansoni thioredoxin glutathione reductase | purified TGR, DTNB reduction, TNB absorbance 405 nm | AID 485364 | Potency, µM (highest dose often 114 µM), without a hit: at the top dose activity change, negative = inhibition, actives largely listed as inhibitors | Q962Y6 | 360,000 tested, 3% active; also: potency is read from the fitted curve at half-maximal effect; % is scaled to controls: 0 for no effect and ±100 for the full control effect; nearly all actives have a fitted effect of over 60% in size
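TGR 20 nM + NADPH 100 uM (dispensed conc.), cpd preinc 15 min RT; start with NADPH (500 uM addition) then DTNB (15 mM addition). Kinetic TNB absorbance, 405 nm filter. Four-parameter Hill fit across titration.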
HCMV antiviral – human cytomegalovirus inhibition; activity change, negative = inhibition, % at 57.5 µM; HFF cells, HCMV-luciferase reporter, 72 h; hits give low values; 410,000 tested, 4.5% active; AID 1259415; in the data active = activity change below about -60%; inconclusive = no clear call, values can overlap the other calls; inactive = above about -39%; also: % is scaled to controls: 0 for no effect and ±100 for the full control effect
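Luciferase read-out from HCMV-luciferase-infected HFFs (MOI 1 PFU/cell) 72 h post infection at 37C; compounds added after 16 h cell attachment; activity normalized between buffer-only basal and Salinomycin (10uM) inhibitor controls.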
Pf growth 96h – P. falciparum growth inhibition at 96 hours | P. falciparum luciferase reporter growth, 96 h | Potency, µM (doses to about 28.7 µM), for inactives: at the top dose activity change, negative = inhibition, usual class: inhibitors | 320,000 tested, 6.9% active | AID 504834; also: potency is read from the fitted curve at half-maximal effect; % is scaled to controls: 0 for no effect and ±100 for the full control effect
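Two-generation exposure (96 h) targets delayed-death phenotype. Reporter parasites carrying integrated firefly luciferase, in red cells at 2% hematocrit and 0.05% parasitemia final, kept at 37 C, 5% CO2; luminescence loss indicates inhibition.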
* = called active by the depositor; ? = inconclusive; / = no result shown; ! = not confirmed by another sample; [ ] = dose if it differs, or a comment. Unless noted, calls follow the shape of the dose curve; as a rule, active = well fitted curve in the direction sought with a large enough effect; inconclusive = small, poorly fitted or top-dose-only effect, or another doubt; inactive = no such curve, though single readings can be large; an effect the other way counts as inactive or inconclusive.

SMILES	Pf growth 48h	HCV inh	SARS PLpro yeast	Sm TGR block	HCMV antiviral	Pf growth 96h
CCCCCn1c(CN(C)Cc2ccccc2)nc2c1c(=O)n(C)c(=O)n2C	?	14µM*!	2%	0%	10	8%[5.75 µM]
CSCCC(NC(=O)C1CC1)c1nc2ccccc2[nH]1 (stereo unspecified)	10%	13%	-6%	0%	-21	-2%
Cc1cc(-n2c(C)cc(C(=O)COc3ccc([N+](=O)[O-])cc3)c2C)no1	?	?	0%	2%	-39	?
Cc1cc(C)c(C(=O)CSc2nnc(N)s2)c(C)c1	6%	-3%	0%	-8%	0	2%
Cc1ccc(NC(=O)CSc2nc(C3CCCC3)nc3c2c(=O)n(C)c(=O)n3C)c(C)c1	/	/	/	-1%	2	/
O=C1NC[C@H](CCCCN2C[C@H](Cc3ccc(O)cc3)N(CCc3ccccc3)C(=O)C2=O)N(CC2CCCCC2)C1=O	/	/	/	/	0	/
Cc1ccc(OCC(=O)NC(=S)Nc2cccc(NC(=O)c3ccccc3Cl)c2)cc1	22%	-24%	-21%	0%	-7	14%
Nc1ccc2ccc(O)cc2c1	/	-8%	/	/	0	/
O=C(NCc1ccccc1Cl)C(=O)NCC(c1ccco1)S(=O)(=O)c1cccs1 (stereo unspecified)	/	/	/	32µM*	5	/
O=C(C1=C[C@H](c2ccc3c(c2)OCO3)C[C@H](OCc2ccc(CO)cc2)O1)N1CCN(Cc2ccc3c(c2)OCO3)CC1	4.1µM*	35µM*	-1%	-5%	0	13µM*
O=C(NCc1ccccc1)c1ccc(S(=O)(=O)N2CCCc3ccccc32)cc1	-29%	13µM*	3%	37%	-21	?
NC(=O)c1ccc(/C=N/O)[n+](Cc2ccccc2)c1	0%	12%	-3%	4%	13	58%
CCn1nc(-c2ccccc2)nc2c(=O)n(C)c(=O)nc1-2	82%	2.8µM*	-97%	?	/	-16%
CCNC(=S)NNc1ccccc1	13%	15%	-3%	14µM*	57	37%
O=S(=O)(c1ccccc1)c1nc(-c2ccco2)oc1NCc1cccnc1	?	-5%	?	25µM*	?	-1%
CCc1ccc(-n2nc(CO)c(C(=O)NCc3ccccn3)n2)cc1	/	/	/	4%	-6	/
COc1ccccc1CNC(=O)COC(=O)c1cccc(-n2cnnn2)c1	-20%	-29%	7%	-4%	13	0%
Cc1ccc(NC(=O)C(c2ccccc2)N2CCN(C(=O)c3ccco3)CC2)cc1Cl (stereo unspecified)	10µM*	0%	5%	-25%	10	?
CCC(C)Sc1ccc([C@H]2N[C@@](Cc3ccccc3)(C(=O)OC)[C@H]3C(=O)N(C)C(=O)[C@@H]23)cc1 (stereo partly specified)	1µM*	?	9%	-16%	104	?
O=[N+]([O-])c1cc([N+](=O)[O-])c(Oc2cccc(Cl)c2Cl)cc1NN1CCCCC1	-10%	4%	3%	0%	-9	?
Cc1cc(C)nc(SC2=CS(=O)(=O)c3ccccc32)n1	?	-33%	7%	-23%	-6	-25%
COc1ccc2c3n([n+]([O-])c2c1)C(C)CN=C3c1ccc(C)cc1 (stereo unspecified)	/	/	/	/	20	/
COc1cc(/C=c2\sc3n(c2=O)C(c2ccccc2)C(c2ccccc2)=NN=3)ccc1O (stereo unspecified)	4.7µM*	-18%	18%	-2%	14	4.1µM*
Cc1cc(/C=C2/C(=N)N3C(=NC2=O)SN=C3S(C)(=O)=O)c(C)n1-c1ccc(F)cc1	?	10%	2%	-10%	62	-18%
COc1ccc(OC)c(NC(=O)CSc2nnc(Cc3cccn3C)n2CCc2ccccc2)c1	5.2µM*	/	-5%	-15%	-22	12µM*
SMILES	Pf growth 48h	HCV inh	SARS PLpro yeast	Sm TGR block	HCMV antiviral	Pf growth 96h
Cc1ccc(-n2nc3c(Cl)nnc(C)c3c2C)cc1	0.41µM*	0%	-5%	-6%	5	0.33µM*
OCCCc1nc2n(n1)C(c1cccc(Cl)c1)C=C(c1ccccc1)N2 (stereo unspecified)	/	/	/	-14%	-12	/
CCS(=O)(=O)c1ncc(N(Cc2ccccc2)Cc2ccco2)c(C(=O)Nc2cccc(Cl)c2C)n1	/	/	/	0%	-30	/
O=c1[nH]c(SCc2nc3c(cnn3-c3ccccc3)c(=O)[nH]2)nc2ccccc12	41%	?	-6%	4%	-92*	28%
COc1ccc([C@H]2CC(=O)C=C(c3cc(OC)ccc3OC)C2)cc1	?	?	-1%	4%	-26	?
Nc1nc(NCCOCCO)nc(NC2CCCCC2)c1[N+](=O)[O-]	?	2%	-2%	6%	-1	12µM*
O=C(CCNS(=O)(=O)c1ccc(Cl)cc1)N1CCCC1	16%	-3%	1%	1%	-71*	18%
O=C(CCS(=O)(=O)c1ccccc1)Nc1nncs1	?	-9%	0%	20µM*	0	14%
C/C(=N\N=C(N)N)c1cccc(Cl)c1	?	-24%	1%	/	10	?
Cc1nn(Cc2ccccc2)c2c1C(c1ccc(Cl)cc1)C(C#N)=C(N)O2 (stereo unspecified)	?	2%	12%	-32%	-16	1.2µM*
O=C(Nc1cccc(C(F)(F)F)c1)Nc1ccon1	10%	10%	-14%	-17%	/	3%
O=C(NCc1ccccc1CN1CCCC1)c1cc2cc(Cl)ccc2o1	13µM*	10µM*	-4%	0%	0	?
COc1cccc(CN2CCN3C=C(C(=O)NC4CCc5ccccc54)OC3=NC2=O)c1 (stereo unspecified)	/	/	/	/	13	/
Cc1ccc(N=C2NC(=O)/C(=C\c3ccsc3)S2)c(C)c1	-28%	-23%	-106%	6%	-72*	-23%
COc1ccc(Cc2nnc(N/N=C/c3ccc(Br)cc3)[nH]c2=O)cc1OC	1%	-6%	-1%	2%	-20	?
Cc1ccc(-n2nc3c(=O)n(C(C)C(=O)O)nc(C)c3c2C)cc1 (stereo unspecified)	/	/	/	0%	-29	/
O=C(OCc1cc(=O)n2nc(-c3cccs3)sc2n1)c1ccc(Cl)cc1	/	/	/	2%	5	/
Cc1nn(CCC(=O)NCc2ccc(Cl)cc2)c(=O)c2nn(-c3ccccc3)c(C)c12	/	/	/	-2%	2	/
